Among the data in PubChem BioAssay (Tox21) are outcome, Potency and max activation values, retold here.

Test [1] in a line: qHTS assay to identify small molecule agonists of the TGF-beta/Smad signaling pathway - cell viability counter screen (AID 1346829). Note: top concentration of the series differs between compounds; nearly all actives have a fitted effect of over 45% in size. A digest of the protocol:
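Tox21 qHTS format: SBE-bla HEK 293T cells treated with DMSO-dissolved compounds for 5 hr; CellTiter-Glo luminescence after 30 min at room temperature.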

The nature of test [2]: qHTS assay to identify small molecule agonists of the TGF-beta/Smad signaling pathway (AID 1346859; active = well fitted activation curve with a large enough effect in the signal ratio in the repeat runs, not every such curve was filed as active; the % refers to the signal ratio; note: series mostly up to about 77 µM). A digest of the protocol:
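Stable Smad binding element-beta-lactamase HEK 293T cells; 5 hr compound exposure at 37 C under 5% CO2; 2 hr room-temperature substrate step; fluorescence excited at 405 nm, collected at 460 nm and 530 nm.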

Test [3] concerns the target Thyrotropin-releasing hormone receptor (Homo sapiens) (UniProt P34981). Briefly: qHTS assay to identify small molecule antagonists of the thyrotropin-releasing hormone receptor (TRHR) signaling pathway (AID 1346877; active = well fitted inhibition curve with a large enough effect in the repeat runs, not every such curve was filed as active; note: series mostly up to about 51 µM). In outline:
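Overnight-plated (18 h, 37 °C) HEK293 cells expressing TRHR were dye-loaded 2 h, treated with compound, then stimulated with TRH at 1 nM final. Fluorescence intensity was captured every second for 3 min.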

For test [4] the target is unchanged. Nature of the test: qHTS assay to identify small molecule agonists of the thyrotropin-releasing hormone receptor (TRHR) signaling pathway (AID 1346891; calls by dose curve;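 note: HEK293 cells expressing TRHR with calcium dye readout; series mostly up to about 58 µM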). A digest of the protocol: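 In 1536-format, 1500 TRHR-Hek293 cells per well grew 18 h, took up calcium dye for 2 h at 37 °C, received compound, and were read kinetically; 15-point titrations, triplicates.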
The nature of test [5]: Human pregnane X receptor (PXR) small molecule agonists, qHTS cell viability counter screen (AID 1346977). Note: nearly all actives have a fitted effect of over 50% in size. In outline: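 Readout is CellTiter-Fluor fluorescence from PXR-Luc HepG2 cells. Plated cells rested 5hr, then were treated with compounds for 24hr at 37C and 5% CO2, with reagent present during the last hour.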
The nature of test [6]: Caspase-3/7 induction in HepG2 cells by small molecules, qHTS assay (AID 1346978). Note: nearly all actives have a fitted effect of over 15% in size. A digest of the protocol:
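Caspase-3/7 induction was measured by Caspase-Glo 3/7 luminescence (30 min, room temperature) after a 17 hr compound exposure of wild-type HepG2 cells seeded at 2,000 per well and pre-incubated 5 hr.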

A short description of test [7]: Caspase-3/7 induction in CHO-K1 cells by small molecules, qHTS cell viability counter screen (AID 1346979). Note: nearly all actives have a fitted effect of over 35% in size. A digest of the protocol:
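To flag cytotoxic compounds, treated CHO-K1 wild-type cells were given CellTiter-Fluor at 16hr and read fluorescently after 1hr at 37C; the caspase-3/7 luminescence was measured in these same wells.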

A short description of test [8]: Caspase-3/7 induction in CHO-K1 cells by small molecules, qHTS assay (AID 1346980). Note: nearly all actives have a fitted effect of over 15% in size. In outline: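 Luminescent Caspase-Glo 3/7 read (30min, room temperature) quantified apoptosis induction. Cells were wild-type CHO-K1, treated with compound for 17hr at 37 C and 5% CO2.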
Test [9] in a line: Caspase-3/7 induction in HepG2 cells by small molecules, qHTS cell viability counter screen (AID 1346981). Note: series mostly up to about 92 µM; nearly all actives have a fitted effect of over 30% in size. A digest of the protocol: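 Treatment of HepG2 cells with DMSO-delivered compounds ran 16 hr at 37 C following a 5-hr pre-incubation of 2,000 cells/well. CellTiter-Fluor fluorescence, read after 1 hr, served as the viability measure in a qHTS format.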
For test [10], the target named is Nuclear receptor subfamily 1 group I member 2 (Homo sapiens) (UniProt O75469). Briefly: Human pregnane X receptor (PXR) small molecule agonists, qHTS assay (AID 1346982). Note: nearly all actives have a fitted effect of over 35% in size. Note: potency is the fitted concentration of half-maximal effect. In outline:
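Stable HepG2 line reporting PXR-mediated CYP3A4 expression via luciferase. Treatment: 24 hr with compounds in DMSO at 37 C. Detection: ONE-Glo luminescence.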

In test [11] the target is Nuclear receptor subfamily 1 group I member 2 (Rattus norvegicus) (UniProt Q9R1A7). Nature of the test: Rat pregnane X receptor (rPXR) activation by small molecules, qHTS assay (AID 1346983). Note: nearly all actives have a fitted effect of over 20% in size. Particulars: rPXR luciferase reporter cells, One-Glo luminescence, 24 h; max activation: hits give high values. In outline:
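Luminescent readout (One-Glo luciferase, 30 min room temperature) followed 24 hr compound treatment at 37 C of rPXR cells plated 2,000 per well and preincubated 5hr; qHTS format with compounds delivered in DMSO.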

Test [12] addresses Nuclear receptor subfamily 1 group I member 2 (Homo sapiens) (UniProt O75469). Briefly: CYP3A4 induction through human pregnane X receptor (PXR) by small molecules, qHTS assay (AID 1346984). Note: nearly all actives have a fitted effect of over 40% in size. In outline:
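After 24 h at 37C with compound, DPX-2 cells (HepG2, co-transfected PXR response element and CYP3A4 promoter-luciferase) got 3uM final P450-Glo Luciferin-IPA for 3 h; One-Glo luminescence followed.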

The target in test [13] is Cytochrome P450 2D6 (Homo sapiens) (UniProt P10635). Nature of the test: Cytochrome P450 Family 2 Subfamily D Member 6 (CYP2D6) small molecule antagonists: luciferase reporter qHTS assay (AID 1671196). Note: nearly all actives have a fitted effect of over 50% in size. Note: potency is the fitted concentration of half-maximal effect. A digest of the protocol: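 Chemicals tested for interference with CYP2D6 activity; proluciferin substrate, NADPH regeneration, 1 h at room temperature, luminescent detection.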
Sequence of Cytochrome P450 2D6 (Homo sapiens) (P10635 whole entry, looked up): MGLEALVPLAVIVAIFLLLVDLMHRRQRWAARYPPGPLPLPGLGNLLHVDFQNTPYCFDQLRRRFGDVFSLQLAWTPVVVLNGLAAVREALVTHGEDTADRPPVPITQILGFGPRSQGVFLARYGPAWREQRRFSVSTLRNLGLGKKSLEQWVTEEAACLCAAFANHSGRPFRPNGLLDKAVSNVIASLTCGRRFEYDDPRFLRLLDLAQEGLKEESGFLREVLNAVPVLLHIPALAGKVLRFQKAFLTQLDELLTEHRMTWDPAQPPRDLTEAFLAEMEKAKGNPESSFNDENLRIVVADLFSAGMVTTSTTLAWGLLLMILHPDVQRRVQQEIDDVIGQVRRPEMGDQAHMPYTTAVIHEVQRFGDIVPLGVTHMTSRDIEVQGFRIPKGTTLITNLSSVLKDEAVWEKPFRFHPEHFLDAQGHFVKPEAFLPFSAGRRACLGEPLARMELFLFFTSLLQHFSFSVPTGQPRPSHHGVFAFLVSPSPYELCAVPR

The target of test [14] is Cytochrome P450 2C19 (Homo sapiens) (UniProt P33261). Briefly: Cytochrome P450 Family 2 Subfamily C Member 19 (CYP2C19) small molecule antagonists: luciferase reporter qHTS assay (AID 1671197). Note: nearly all actives have a fitted effect of over 65% in size. Note: potency is the fitted concentration of half-maximal effect. A digest of the protocol:
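Relative luminescence units recorded 20 min after the detection reagent stopped a 1 h, 37C CYP2C19 reaction on proluciferin substrate, which was started by NADPH regeneration following 10 min room-temperature compound preincubation; ketoconazole positive control.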

Test [15] deals with Cytochrome P450 2C9 (Homo sapiens) (UniProt P11712). Briefly: Cytochrome P450 Family 2 Subfamily C Member 9 (CYP2C9) small molecule antagonists: luciferase reporter qHTS assay (AID 1671198). Note: nearly all actives have a fitted effect of over 50% in size. Note: potency is the fitted concentration of half-maximal effect. A digest of the protocol: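 Enzyme-substrate mix preincubated with compound 10 min at room temperature; reaction started with NADPH regeneration solution, 1 h 37C. Luminescent luciferin product read after 20 min detection reagent.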
Sequence of Cytochrome P450 2C9 (Homo sapiens) (P11712 whole entry, looked up): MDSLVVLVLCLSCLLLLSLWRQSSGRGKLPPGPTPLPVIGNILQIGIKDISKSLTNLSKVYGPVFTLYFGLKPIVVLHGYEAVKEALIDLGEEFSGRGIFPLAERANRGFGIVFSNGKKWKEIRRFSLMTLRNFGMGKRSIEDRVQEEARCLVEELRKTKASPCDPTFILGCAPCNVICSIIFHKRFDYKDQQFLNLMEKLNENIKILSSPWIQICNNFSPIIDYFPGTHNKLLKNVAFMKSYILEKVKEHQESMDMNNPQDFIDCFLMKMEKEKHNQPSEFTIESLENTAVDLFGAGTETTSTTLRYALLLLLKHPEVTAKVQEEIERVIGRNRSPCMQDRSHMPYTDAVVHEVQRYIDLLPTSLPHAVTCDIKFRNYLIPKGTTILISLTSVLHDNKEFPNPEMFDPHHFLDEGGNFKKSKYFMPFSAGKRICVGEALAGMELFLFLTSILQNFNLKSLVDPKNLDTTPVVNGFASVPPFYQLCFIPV

For test [16], the target named is Cytochrome P450 1A2 (Homo sapiens) (UniProt P05177). Briefly: Cytochrome P450 Family 1 Subfamily A Member 2 (CYP1A2) small molecule antagonists: luciferase reporter qHTS assay (AID 1671199). Note: nearly all actives have a fitted effect of over 50% in size. Note: potency is the fitted concentration of half-maximal effect. A digest of the protocol: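 Read-out is luminescence from luciferin detection reagent (20 min) proportional to CYP1A2 activity; compounds in DMSO preincubated 10 min with enzyme and proluciferin substrate, then NADPH regeneration solution, 1 h, room temperature.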
Sequence of Cytochrome P450 1A2 (Homo sapiens) (P05177 whole entry, looked up): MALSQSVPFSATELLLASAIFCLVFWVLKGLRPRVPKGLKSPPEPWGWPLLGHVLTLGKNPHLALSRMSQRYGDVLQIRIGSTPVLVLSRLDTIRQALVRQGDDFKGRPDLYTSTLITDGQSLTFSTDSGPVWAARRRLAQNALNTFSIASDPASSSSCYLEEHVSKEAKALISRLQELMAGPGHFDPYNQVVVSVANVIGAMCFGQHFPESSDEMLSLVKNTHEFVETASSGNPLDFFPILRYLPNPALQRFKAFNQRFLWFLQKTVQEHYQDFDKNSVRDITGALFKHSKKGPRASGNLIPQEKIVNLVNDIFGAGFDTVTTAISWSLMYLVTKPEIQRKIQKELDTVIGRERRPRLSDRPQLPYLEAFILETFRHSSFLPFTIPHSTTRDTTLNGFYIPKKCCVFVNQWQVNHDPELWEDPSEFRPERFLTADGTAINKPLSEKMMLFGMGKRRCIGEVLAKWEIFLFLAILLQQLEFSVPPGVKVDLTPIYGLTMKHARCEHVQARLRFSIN

Test [17] deals with Voltage-gated inwardly rectifying potassium channel KCNH2 (Homo sapiens) (UniProt Q12809). Nature of the test: Human Ether-a-go-go-Related Gene (hERG) channel small molecule antagonists: fluorescence cell-based qHTS assay (AID 1671200). Note: nearly all actives have a fitted effect of over 50% in size. Note: potency is the fitted concentration of half-maximal effect. A digest of the protocol: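 Measured: Tl+ flux via fluorescence (480/540 nm) in hERG-expressing U2OS cells after 1 h dye loading at room temperature.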
Sequence of Voltage-gated inwardly rectifying potassium channel KCNH2 (Homo sapiens) (Q12809 whole entry, looked up): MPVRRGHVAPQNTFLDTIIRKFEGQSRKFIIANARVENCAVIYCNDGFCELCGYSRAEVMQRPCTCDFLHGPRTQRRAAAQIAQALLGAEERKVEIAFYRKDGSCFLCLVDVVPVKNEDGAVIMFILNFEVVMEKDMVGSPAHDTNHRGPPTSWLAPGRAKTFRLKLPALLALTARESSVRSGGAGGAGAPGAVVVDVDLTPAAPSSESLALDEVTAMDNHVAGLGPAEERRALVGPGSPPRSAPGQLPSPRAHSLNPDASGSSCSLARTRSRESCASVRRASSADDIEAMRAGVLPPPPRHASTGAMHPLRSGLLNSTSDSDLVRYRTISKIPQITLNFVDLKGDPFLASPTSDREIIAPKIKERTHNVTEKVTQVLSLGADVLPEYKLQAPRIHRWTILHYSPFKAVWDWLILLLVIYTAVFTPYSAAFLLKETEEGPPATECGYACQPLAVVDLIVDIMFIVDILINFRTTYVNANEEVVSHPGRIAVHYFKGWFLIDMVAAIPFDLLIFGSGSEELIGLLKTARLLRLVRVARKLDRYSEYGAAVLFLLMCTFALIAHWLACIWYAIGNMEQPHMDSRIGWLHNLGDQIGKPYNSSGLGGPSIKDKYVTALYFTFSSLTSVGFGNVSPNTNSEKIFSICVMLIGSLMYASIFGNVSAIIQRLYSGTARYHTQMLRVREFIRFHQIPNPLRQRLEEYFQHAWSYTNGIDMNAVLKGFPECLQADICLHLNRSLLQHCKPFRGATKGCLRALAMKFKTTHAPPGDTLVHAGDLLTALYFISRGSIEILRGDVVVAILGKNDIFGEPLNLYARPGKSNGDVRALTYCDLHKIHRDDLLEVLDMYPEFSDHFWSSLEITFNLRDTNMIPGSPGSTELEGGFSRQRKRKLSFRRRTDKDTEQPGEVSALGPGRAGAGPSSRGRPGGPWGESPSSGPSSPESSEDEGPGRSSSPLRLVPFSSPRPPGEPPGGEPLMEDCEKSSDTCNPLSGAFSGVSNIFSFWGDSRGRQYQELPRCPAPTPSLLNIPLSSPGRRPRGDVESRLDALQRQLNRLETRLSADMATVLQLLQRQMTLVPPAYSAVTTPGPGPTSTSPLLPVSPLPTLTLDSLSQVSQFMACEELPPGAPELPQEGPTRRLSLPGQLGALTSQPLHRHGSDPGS

Test [18] has as its target Cytochrome P450 3A4 (Homo sapiens) (UniProt P08684). Nature of the test: Cytochrome P450 Family 3 Subfamily A Member 4 (CYP3A4) small molecule antagonists: luciferase reporter qHTS assay (AID 1671201). A digest of the protocol: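 Setup: enzyme-substrate mix, compound pin transfer, 10 min RT. Reaction: NADPH regeneration solution, 1 h RT. Readout: detection reagent stops turnover, luminescence measured after 20 min, expressed in relative luminescence units.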

Test [19] deals with Nuclear receptor subfamily 1 group I member 2 (Homo sapiens) (UniProt O75469). Nature of the test: Human pregnane X receptor (PXR) activation by small molecules, qHTS assay (AID 1346985). Note: nearly all actives have a fitted effect of over 40% in size. In outline:
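DPX-2 cells (HepG2 co-transfected with a PXR response element and a CYP3A4-promoter luciferase construct) were seeded at 2,000 per well, rested 5 hr at 37C, then exposed to DMSO-dissolved compounds for 24 hr. Activation was read as luciferase luminescence.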

Each structure is given as a SMILES string. A number with no mark means an inactive call. Results filed as inconclusive are left out. The source made the active and inactive calls. Unless noted, calls come from the whole dose curve; as a rule, active = well fitted curve in the direction sought with a large enough effect in the repeat runs; inconclusive = weak or mixed curves; inactive = no such curve, though single readings can be large; an effect the other way counts as inactive or inconclusive.
% is set by controls: 0 for no effect and ±100 for the full control effect.

Sequence of Cytochrome P450 3A4 (Homo sapiens) (P08684 whole entry, looked up): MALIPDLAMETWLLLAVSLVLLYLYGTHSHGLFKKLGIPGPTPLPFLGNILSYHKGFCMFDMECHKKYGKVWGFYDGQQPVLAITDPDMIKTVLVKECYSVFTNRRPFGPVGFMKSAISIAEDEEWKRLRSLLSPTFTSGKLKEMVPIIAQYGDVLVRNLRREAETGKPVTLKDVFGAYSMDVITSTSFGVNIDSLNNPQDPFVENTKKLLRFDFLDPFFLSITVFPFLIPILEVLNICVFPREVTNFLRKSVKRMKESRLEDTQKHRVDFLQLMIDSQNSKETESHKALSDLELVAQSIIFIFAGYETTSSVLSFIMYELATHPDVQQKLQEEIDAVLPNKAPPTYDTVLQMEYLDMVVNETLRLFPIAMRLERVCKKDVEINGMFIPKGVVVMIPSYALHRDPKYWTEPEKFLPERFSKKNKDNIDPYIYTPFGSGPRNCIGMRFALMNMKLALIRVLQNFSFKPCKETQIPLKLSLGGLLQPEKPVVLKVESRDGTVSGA
Sequence of Thyrotropin-releasing hormone receptor (Homo sapiens) (P34981 whole entry, looked up): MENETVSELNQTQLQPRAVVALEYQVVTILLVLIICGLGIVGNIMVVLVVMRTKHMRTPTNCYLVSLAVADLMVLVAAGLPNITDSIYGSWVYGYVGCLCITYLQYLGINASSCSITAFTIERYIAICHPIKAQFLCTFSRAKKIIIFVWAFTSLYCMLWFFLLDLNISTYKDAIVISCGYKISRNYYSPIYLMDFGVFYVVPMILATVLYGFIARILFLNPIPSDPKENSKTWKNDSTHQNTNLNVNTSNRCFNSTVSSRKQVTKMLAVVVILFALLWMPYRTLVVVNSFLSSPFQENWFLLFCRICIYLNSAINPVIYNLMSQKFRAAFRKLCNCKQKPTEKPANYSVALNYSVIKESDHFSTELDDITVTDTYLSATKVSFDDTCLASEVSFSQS
Sequence of Cytochrome P450 2C19 (Homo sapiens) (P33261 whole entry, looked up): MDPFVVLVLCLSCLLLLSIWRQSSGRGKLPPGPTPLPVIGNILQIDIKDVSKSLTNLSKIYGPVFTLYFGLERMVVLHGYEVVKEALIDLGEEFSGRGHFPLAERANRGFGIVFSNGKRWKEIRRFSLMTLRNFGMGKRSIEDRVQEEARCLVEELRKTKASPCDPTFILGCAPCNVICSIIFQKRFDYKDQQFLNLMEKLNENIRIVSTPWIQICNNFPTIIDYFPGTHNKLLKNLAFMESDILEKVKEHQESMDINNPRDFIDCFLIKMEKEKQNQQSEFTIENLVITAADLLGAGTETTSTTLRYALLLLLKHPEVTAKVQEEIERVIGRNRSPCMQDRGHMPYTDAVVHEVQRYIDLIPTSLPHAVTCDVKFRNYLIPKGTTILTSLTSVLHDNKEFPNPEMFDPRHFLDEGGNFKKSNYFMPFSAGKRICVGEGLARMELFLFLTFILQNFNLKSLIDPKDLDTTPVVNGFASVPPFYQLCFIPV
Sequence of Nuclear receptor subfamily 1 group I member 2 (Homo sapiens) (O75469 whole entry, looked up): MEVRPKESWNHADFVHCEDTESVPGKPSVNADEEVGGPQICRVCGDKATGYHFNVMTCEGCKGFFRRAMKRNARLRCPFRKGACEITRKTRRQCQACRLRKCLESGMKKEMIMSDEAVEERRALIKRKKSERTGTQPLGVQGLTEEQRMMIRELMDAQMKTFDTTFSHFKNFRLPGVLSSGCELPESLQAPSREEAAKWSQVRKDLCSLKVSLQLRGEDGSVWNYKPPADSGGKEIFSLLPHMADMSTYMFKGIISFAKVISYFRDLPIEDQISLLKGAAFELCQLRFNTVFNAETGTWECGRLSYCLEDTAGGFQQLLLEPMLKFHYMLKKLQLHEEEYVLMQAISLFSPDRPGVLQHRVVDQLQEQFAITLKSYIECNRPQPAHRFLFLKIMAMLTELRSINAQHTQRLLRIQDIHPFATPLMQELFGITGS
Sequence of Nuclear receptor subfamily 1 group I member 2 (Rattus norvegicus) (Q9R1A7 whole entry, looked up): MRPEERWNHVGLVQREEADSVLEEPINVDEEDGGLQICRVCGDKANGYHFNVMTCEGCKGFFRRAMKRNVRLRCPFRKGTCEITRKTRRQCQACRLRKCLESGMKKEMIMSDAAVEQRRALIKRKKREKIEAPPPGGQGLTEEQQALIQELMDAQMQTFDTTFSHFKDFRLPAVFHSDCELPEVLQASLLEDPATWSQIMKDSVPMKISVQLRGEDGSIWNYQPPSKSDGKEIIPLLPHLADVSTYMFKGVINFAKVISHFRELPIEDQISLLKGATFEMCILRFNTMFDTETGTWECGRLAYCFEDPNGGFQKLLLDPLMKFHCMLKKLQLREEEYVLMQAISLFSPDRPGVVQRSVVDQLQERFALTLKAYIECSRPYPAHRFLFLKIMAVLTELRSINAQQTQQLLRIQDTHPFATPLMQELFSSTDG

Take `O=C(CN1CCN(Cc2ccc3c(c2)OCO3)CC1)N1c2ccccc2Sc2ccccc21`: the outcome in [1], in test [2], in test [3], in test [4], in test [6] and in test [8] was inactive. In addition, the outcome in [12] was inactive. Besides, the Potency result in [5], in test [7], in test [9] and in [16] was “inactive” each time. In addition, the Potency in [10] is 11.9 µM (active); in [13] it was 0.55 µM (active); in [14] it was 34.7 µM (active); in test [15], 15.5 µM (active); in [17], 4.77 µM (active). Further, the max activation in [11] is 6.39%.

Take `Nc1cc(Cl)cc(S(=O)(=O)O)c1O`: the result in [1], in test [2], in test [3], in test [4], in [6] and in test [8] was inactive. The Potency entry in test [5], in test [7], in test [9], in [10], in [13] and in test [16] was “inactive” throughout. Moreover, the Potency entry in test [17] and in test [18] was “inactive” each time. For the same compound, the Potency in test [14] was 41 µM (active).

In the case of `CCOC(=O)CCCCCCCCC(=O)OCC`, the outcome in test [1], in test [2], in [3], in test [4], in test [6] and in test [8] was inactive. Also, the Potency result in test [5], in test [7], in test [9], in [10], in test [13] and in [17] was “inactive” each time. In [18], the Potency result was “inactive”. Besides, the Potency in [15] is 31.7 µM (active); in test [16], 44.8 µM (active).

As to `COc1cc(C=O)ccc1OC(=O)C(C)C`, the outcome in [1], in [2], in [3], in [4], in test [6] and in test [8] was inactive. Besides, the Potency result in test [5], in test [7], in [9], in test [10], in [13] and in [17] was “inactive” in each case. Besides, in test [18], the Potency entry was “inactive”. Further, the Potency in [14] was 39.9 µM (active); in test [15], 35.6 µM (active).

As for `CC(=O)OCC(=O)[C@@]1(O)[C@H](OC(C)=O)C[C@H]2[C@@H]3CCC4=CC(=O)C=C[C@]4(C)[C@@]3(F)[C@@H](O)C[C@@]21C`, the call in test [1], in [2], in test [3], in [4], in test [6] and in [8] was inactive. The Potency result in test [5], in test [7], in test [9], in test [10], in [13] and in [14] was “inactive” each time. In addition, the Potency entry in test [15], in test [16] and in test [17] was “inactive” throughout.

For the compound `CC(CC(=O)O)CC(C)(C)C` (stereo not given), the compound was called inactive in test [1], in test [2], in test [3], in test [4], in test [6] and in test [8]. Further, the Potency entry in [5], in test [7], in [9], in test [10], in test [13] and in [14] was “inactive” each time. Further, the Potency result in [15], in test [16], in test [17] and in test [18] was “inactive” in each case.

On to `NS(=O)(=O)c1cc2c(cc1Cl)NC(CC1CCCC1)NS2(=O)=O` (stereo not given), for which the compound was classed as inactive in test [1], in test [2], in test [3], in test [4], in test [6] and in test [8]. For the same compound, in test [12], the compound was called inactive. Moreover, the Potency result in test [5], in test [7], in [9], in test [10], in test [19] and in test [13] was “inactive” in each case. Further, the Potency entry in test [14], in test [15] and in [17] was “inactive” in each case. In addition, in [11], the max activation was -1.01%.

Turning to `O=S(=O)(O)CCO`, the compound was called inactive in test [1], in test [2], in test [3], in test [4], in test [6] and in [8]. Also, the Potency result in test [5], in [7], in test [9], in test [10], in test [13] and in test [14] was “inactive” throughout. Moreover, the Potency entry in [15], in test [17] and in [18] was “inactive” in each case.
